Screens: PubChem BioAssay, National Center for Advancing Translational Sciences (NCATS)
The sample as a whole holds a higher share of hits than the screen did.
Methyltransferases: Primary Screen for Target Class Profiling of Small Molecule Inhibitors of Methyltransferases; actives 3.9% (n = 25,000); calls only at 40 µM; AID 1745853, 2022; purified enzyme, MTase-Glo SAH luminescence; hits give low values; call rule not given here
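Each enzyme was assayed with SAM and its substrate. SAH formation detected by MTase-Glo luminescence; single-point 40 uM screen[…].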
An asterisk follows results filed as active; ! = not active in a repeat. % is scaled to controls: 0 for no effect and ±100 for the full control effect.

For O=C(c1ccc2cc[nH]c2c1)N1CCCC(Cc2noc(-c3ccccn3)n2)C1 (stereo not drawn) the results were Methyltransferases inactive.
For CC(C)CCn1c(=O)c2ccccc2n2c(SCC(=O)Nc3ccc(F)cc3F)nnc12 the results were Methyltransferases inactive.
Screening CC(C)NC(=O)Cn1nc2nc(Nc3ccc(F)cc3)ccn2c1=O returned Methyltransferases inactive.
Screening COCCCN1C(=O)c2cc3c(OC)ccc(OC)c3n2CC1(C)C(=O)NC1CCCCC1 (stereo not drawn) returned Methyltransferases active.
`CC#C[C@@H](CC(=O)O)c1ccc(OCc2cccc(-c3ccc(C(F)(F)F)cc3)c2)cc1` gave Methyltransferases active.
CCOC(=O)c1cc2n(n1)CC(C)(C(=O)NCc1ccc(F)cc1)N(Cc1ccccc1F)C2=O (stereo not drawn) was read as Methyltransferases inactive.
`CCCn1c(=O)c2ccc(Cl)cc2n2c(=O)n(CC(=O)c3ccc(C)cc3C)nc12` gave Methyltransferases inactive.
Screening CCn1c(=O)n([C@H]2CCCN(c3nccc(-c4cc5ccccc5o4)n3)C2)c2ccccc21 returned Methyltransferases inactive.
N#Cc1c(C2CCNCC2)cc(-c2c(O)cccc2OCC2CC2)nc1N was read as Methyltransferases active.
CCOc1ccccc1CN1C(=O)c2nc3ccccc3n2CC1(C)C(=O)NC1CCC(C)CC1 (stereo not drawn) was read as Methyltransferases inactive.
Screening O=C(O)Cc1ccc2oc(-c3ccc(NC(=O)/C=C/c4ccc(Br)cc4)c(F)c3)nc2c1 returned Methyltransferases inactive.
Screening O=C(O)Cc1c(-c2ccccc2)c2cc(Br)ccc2[nH]c1=O returned Methyltransferases inactive.
For NC(=O)c1cccc2[nH]c(-c3ccc(C4CCCN4)cc3F)nc12 (stereo not drawn) the results were Methyltransferases active.
`CCC(C)NC(=O)Cn1nc2n(C(C)C)c(=O)c3ccc(C(=O)NC(C)C)cc3n2c1=O` (stereo not drawn) gave Methyltransferases inactive.
Screening COc1cccc(-c2noc(CN3CCC(c4nc(-c5cccn5C)no4)C3)n2)c1OC (stereo not drawn) returned Methyltransferases inactive.
O=C(Nc1ccccc1)c1cc([N+](=O)[O-])ccc1Cl was read as Methyltransferases inactive.
COc1cccc(C(=O)Cn2nc3n(C(C)C)c(=O)c4ccc(C(=O)NC5CCCC5)cc4n3c2=O)c1 was read as Methyltransferases inactive.
COc1cc2nc(N3CCCC3)nc(NCCCCCN3CCCC3)c2cc1OC was read as Methyltransferases active!.
COc1ccc(C(=O)N(CCC(C)C)Cc2nc(C)c(C)n2Cc2ccccc2C)c(OC)c1 was read as Methyltransferases active.
`CC1(C(=O)NC2CCCCC2)Cn2c(nc3ccccc32)C(=O)N1Cc1ccc(F)cc1` (stereo not drawn) gave Methyltransferases inactive.
For CCCn1c(=O)c2ccccc2n2c(=O)n(CC(=O)NC3CCCCC3)nc12 the results were Methyltransferases inactive.
For O=C(CC1CCOCC1)N1CCN(c2ncccn2)CC1 the results were Methyltransferases inactive.
For O=C(CCCc1nnc2n3nc(-c4ccccc4)nc3c3ccccc3n12)N1CCN(C2CCCCC2)CC1 the results were Methyltransferases inactive.
Screening CCCC1c2cccn2CCN1C(=O)Nc1ccc(OCC)cc1 (stereo not drawn) returned Methyltransferases inactive.
`O=C(O)CCc1ccc(NCc2cccc(Oc3ccccc3)c2)cc1` gave Methyltransferases inactive.
Screening Cc1cccc(CCNC(=O)CCc2nnc3n(CCc4ccccc4)c(=O)c4ccccc4n23)c1 returned Methyltransferases inactive.
For CCC(C)NC(=O)c1ccc2c(=O)n(C)c3nn(CC(=O)Nc4ccc(C)cc4)c(=O)n3c2c1 (stereo not drawn) the results were Methyltransferases inactive.
CCc1c(-c2ccccc2)c(-c2ccccc2)nn1-c1ccccc1-c1cccc(OCC(=O)O)c1 was read as Methyltransferases active.
